Records with an inconclusive call do not appear. The source made the active and inactive calls. Calls follow the shape of the dose curve; as a rule, active = well fitted curve in the direction sought with a large enough effect; inconclusive = small, poorly fitted or top-dose-only effect, or another doubt; inactive = no such curve, though single readings can be large; an effect the other way counts as inactive or inconclusive.
Columns and labels:
[1] = target: Phospholipid hydroperoxide glutathione peroxidase GPX4 (Homo sapiens) (UniProt P36969); experiment: Primary qHTS Assay for Inhibitors of Recombinant Selenoprotein Glutathione Peroxidase 4 (GPX4) (AID 1845192); conditions: recombinant GPX4, GR-coupled NADPH fluorescence, 15 min; series mostly up to 50 µM; also: nearly all actives have a fitted effect of over 65% in size; also: potency is read from the fitted curve at half-maximal effect; as to activity change, negative = inhibition: % is scaled to controls: 0 for no effect and ±100 for the full control effect
Procedure, shortened: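 GR-coupled assay: recombinant GPX4 preincubated 30 min with compound at room temperature; final 200 nM GPX4, 1 mM GSH, 0.5 mM cumene hydroperoxide, 0.5 mM NADPH, 100 nM GR, 0.01% BSA, pH 7.5 Tris. NADPH fluorescence (340/450 nm) read at 0 and 15 min.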

[2] = target: Luciferin 4-monooxygenase (Photinus pyralis) (UniProt P08659); experiment: Primary firefly luciferase (FLuc) qHTS assay for identification of artifact compounds. (AID 1845220); conditions: purified firefly luciferase, luminescence, 5 min; series mostly up to 54.1 µM; also: nearly all actives have a fitted effect of over 60% in size;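 as to activity change, negative = inhibition: plate controls were DMSO vehicle for no effect and no enzyme for full effect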
Procedure, shortened: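 Titrated compounds were incubated 15 min at RT, protected from light, with luciferin and ATP at 10 uM; reaction started with 10 nM FLuc, luminescence imaged at 5 min, and concentration-response fitted by Hill equation.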

[3] = Primary fluorescence-based thiol-reactive (MSTI) qHTS assay for identification of artifact compounds. (AID 1845221); conditions: MSTI thiol-reactivity probe, 1 h; series mostly up to 53.8 µM; also: nearly all actives have a fitted effect of over 65% in size; also: potency is read from the fitted curve at half-maximal effect;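 as to activity change, negative = thiol reactive: thiol-reactive compounds lower the probe fluorescence signal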
Procedure, shortened: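 A multi-concentration qHTS design tested compounds against 4 uM MSTI, pH 7.4 phosphate-buffered saline. Plates were protected from light for 1 h at room temperature before imaging fluorescence.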

[4] = system: Nanoluciferase (engineered Oplophorus gracilirostris luciferase); experiment: Primary Nanoluciferase (NLuc) qHTS assay for identification of artifact compounds. (AID 1845222); conditions: NLuc-conditioned medium, Nano-Glo luminescence, 5 min; series mostly up to 54.1 µM;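 also: NLuc secreted into diluted conditioned medium of S16 cells; 0% = DMSO and -100% = no enzyme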
Procedure, shortened: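 qHTS format, against NLuc in S16 cell-conditioned medium. Nano-Glo substrate 1:100 was added after 15 min at room temperature. Luminescence was taken after a further 5 min.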

[5] = Primary redox qHTS assay for identification of artifact compounds. (AID 1845223); conditions: Amplex Red/HRP redox cycling with DTT, fluorescence; series mostly up to 53.8 µM;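 also: 0% = DMSO and 100% = reference compound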
Procedure, shortened: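 Amplex Red (25 uM) and HRP (250 mU/mL) in HBSS, with compounds for 15 min, then 250 uM DTT for 30 min, room temperature, dark. Fluorescence 525/598 nm read; normalized to DMSO and 10 uM DA3003; Hill fit.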

Chain of Phospholipid hydroperoxide glutathione peroxidase GPX4 (Homo sapiens) (P36969 whole entry, looked up): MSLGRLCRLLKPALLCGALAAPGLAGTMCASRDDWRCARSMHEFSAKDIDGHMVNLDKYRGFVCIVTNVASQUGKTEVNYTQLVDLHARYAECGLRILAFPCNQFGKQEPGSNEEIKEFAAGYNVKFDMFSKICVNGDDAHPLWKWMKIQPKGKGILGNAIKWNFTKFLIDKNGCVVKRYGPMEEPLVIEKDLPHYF

Cc1ccc(F)cc1C(=O)Nc1ccc(C(=O)N2Cc3cccn3Cc3ccccc32)c(Cl)c1
inactive: Potency [1] | Potency [2] | Potency [3] | Potency [4] | Potency [5]

NC(=O)Nc1cc(-c2cccc(F)c2)sc1C(=O)NC1CCCNC1 (stereo not given)
inactive: Potency [1] | Potency [2] | Potency [3] | Potency [4] | Potency [5]

COc1ccc2c(OC)c3ccoc3nc2c1OC
inactive: Potency [1] | Potency [2] | Potency [3] | Potency [4] | Potency [5]

O=C(O)/C=C/c1ccc(-c2ccc(O)c(C34CC5CC(CC(C5)C3)C4)c2)cc1
inactive: Potency [1] | Potency [2] | Potency [3] | Potency [4] | Potency [5]

Cc1cn(C2C=CC(CO)O2)c(=O)[nH]c1=O (stereo not given)
inactive: Potency [1] | Potency [2] | Potency [3] | Potency [4] | Potency [5]

C1CCC[C@H]2CCCN3CC[C@@H](CCCCCC[C@@H]4CCCN5CC[C@@H](CC1)O[C@@H]45)O[C@@H]23
inactive: activity change, negative = inhibition [1] -4.98% [at 0.121 µM] | outcome [2] inactive [at 0.0969 µM] | activity change, negative = thiol reactive [3] 0.0753% [at 0.0963 µM] | activity, negative = inhibition [4] 2.4% [at 0.0969 µM] | redox activity (% of DA3003) [5] -1.13% [at 0.0963 µM]

Cn1nc(C(C)(C)C)cc1C(=O)NC(Cc1cccc(Cl)c1)C(=O)NCC#N (stereo not given)
inactive: Potency [1] | Potency [2] | Potency [3] | Potency [4] | Potency [5]

C=C[C@H]1CN2CC[C@H]1C[C@@H]2C(O)c1ccnc2ccc(OC)cc12 (stereo not given in full)
inactive: Potency [1] | Potency [2] | Potency [3] | Potency [4] | Potency [5]

COc1cc(C2c3cc4c(c(O)c3CC(CO)C2C(=O)O)OCO4)cc(OC)c1O (stereo not given)
inactive: Potency [1] | Potency [2] | Potency [4] | Potency [5]
active: Potency [3] 10.3 µM

Cn1nnc(-c2ccc(-c3ccc(N4C[C@H](COP(=O)(O)O)OC4=O)cc3F)cn2)n1
inactive: Potency [2] | Potency [3] | Potency [4] | Potency [5]
active: Potency [1] 22.7 µM

NC(=O)c1cccc2cn(-c3ccc(C4CCCNC4)cc3)nc12 (stereo not given)
active: Potency [1] 20.2 µM
inactive: Potency [2] | Potency [3] | Potency [4] | Potency [5]

COc1cc2c(cc1OC)-c1[nH]nc(Nc3cccc(F)c3)c1C2
active: Potency [3] 1.89 µM
inactive: Potency [1] | Potency [2] | Potency [4] | Potency [5]

CN(C)c1nc(NC2CCC(NC(=O)c3ccc(F)c(F)c3)CC2)nc2ccccc12 (stereo not given)
inactive: Potency [1] | Potency [2] | Potency [3] | Potency [4] | Potency [5]

OCC1OC(Oc2cc(O)cc(/C=C/c3ccc(O)cc3)c2)C(O)C(O)C1O (stereo not given)
inactive: Potency [1] | Potency [2] | Potency [4] | Potency [5]
active: Potency [3] 2.93 µM

— PubChem BioAssay (NCATS)
